Experimental data published in PubChem BioAssay (Tox21).
Inconclusive results are not listed. Where a call stands in place of a potency, no number is given. Active and inactive are the calls of the source. Unless noted, the call rests on the fitted dose curve; in most records, active means well fitted curve in the direction sought with a large enough effect in the repeat runs; inconclusive means weak or mixed curves; inactive means no such curve, though single readings can be large; an effect the other way counts as inactive or inconclusive.

Experiments:
[1] = qHTS assay for small molecule agonists of the p53 signaling pathway (AID 651631; calls by dose curve; further: nearly all actives have a fitted effect of over 15% in size)
In short: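 Read-out is beta-lactamase FRET fluorescence measured 2 h after substrate addition at room temperature, in HCT-116 cells with a p53 response element-driven reporter exposed to compounds for 16 h at 37 °C.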

[2] = qHTS assay for small molecules that induce genotoxicity in human embryonic kidney cells expressing luciferase-tagged ATAD5 (AID 651632); further: nearly all actives have a fitted effect of over 15% in size
In short: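 Reporter cells (HEK293T) express luciferase-tagged ATAD5, a protein that accumulates after DNA damage. Treat 16 hr at 37C/5% CO2, add Amplite, wait 30 min at RT, and read luminescence.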

[3] = qHTS assay for small molecule agonists of the p53 signaling pathway - cell viability (AID 651633; calls by dose curve;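 further: p53RE-bla HCT reporter cells with a stable beta-lactamase p53 reporter; nearly all actives have a fitted effect of over 30% in size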)
In short: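 Viability counter-read: CellTiter-Glo luminescence (30 min, room temperature) in the same p53RE-bla plates. These plates had been exposed to compounds for 16 h at 37 C.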

[4] = qHTS assay for small molecules that induce genotoxicity in human embryonic kidney cells expressing luciferase-tagged ATAD5 - cell viability (AID 651634; calls by dose curve; further: nearly all actives have a fitted effect of over 25% in size)
In short: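 Seeding of 2,000 HEK293T ATAD5-luciferase cells per well preceded pin-tool compound transfer. Plates sat 15.5 hr at 37C under 5% CO2, then fluorescence was read after 30 min with CellTiter-Fluor.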

[5] = qHTS assay for small molecule disruptors of the mitochondrial membrane potential - cell viability (AID 720634; calls by dose curve;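 further: human HepG2 liver cancer cells; nearly all actives have a fitted effect of over 20% in size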)
In short: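 Measuring cytotoxicity alongside mitochondrial potential, the screen quantified ATP by luminescence in HepG2 cells after 1 hr compound incubation and a 30 min room-temperature CellTiter-Glo step.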

[6] = qHTS assay for small molecule disruptors of the mitochondrial membrane potential (AID 720635)
In short: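 Mitochondrial membrane potential tracked with Mito-MPS dye, red aggregates (ex 540/em 590 nm) against green monomers (ex 490/em 535 nm). Compound treatment 1 hr at 37C, dye 30 min in HepG2.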

[7] = qHTS assay to test for compound auto fluorescence at 590 nm (red) in HepG2 cells (AID 720674)
In short: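 1 hr compound incubation on HepG2 cells, 37 C, 5% CO2; plate read ex 540 nm / em 590 nm; intensities reported as Rose Bengal sodium equivalents.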

[8] = qHTS assay to test for compound auto fluorescence at 535 nm (green) in HepG2 cells (AID 720675)
[9] = qHTS assay to test for compound auto fluorescence at 460 nm (blue) in HEK293 cells (AID 720678)
In short: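 Blue-channel (Ex/Em 405/460 nm) intensity measured in HEK293 cultures after overnight compound exposure at 37C; signal expressed relative to triamterene. Cells plated 2,000 per well in 10% dialyzed FBS medium and allowed 4-5 hr to attach.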

[10] = qHTS assay to test for compound auto fluorescence at 590 nm (red) in HEK293 cells (AID 720679)
In short: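 Red-channel autofluorescence (Ex/Em 540/590 nm; Rose Bengal sodium reference) was measured after overnight 37C, 5% CO2 exposure of attached HEK293 cells, 2,000 per well in medium with 10% dialyzed FBS.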

[11] = qHTS assay to test for compound auto fluorescence at 535 nm (green) in HEK293 cells (AID 720680)
[12] = qHTS assay to test for compound auto fluorescence at 460 nm (blue) in HEK293 cell free culture (AID 720681)
In short: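 Blue fluorescence (Ex 405/Em 460 nm, triamterene-equivalent) was read immediately after pin transfer of compound or DMSO into medium (DMEM, 10% FBS) without cells.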

[13] = qHTS assay to test for compound auto fluorescence at 535 nm (green) in HEK293 cell free culture (AID 720682)
In short: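 Fluorescein serves as the green reference fluorophore; each compound's intrinsic emission at 535 nm (excitation 485 nm) is reported as an equivalent amount of that dye, measured in serum-containing DMEM without cells.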

[14] = qHTS assay to test for compound auto fluorescence at 590 nm (red) in HEK293 cell free culture (AID 720683)
In short: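 Red-channel autofluorescence of compounds in culture medium (DMEM, 10% FBS), no cells, measured at 540/590 nm. Rose Bengal sodium is the reference fluorophore for equivalence.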

[15] = qHTS assay to test for compound auto fluorescence at 590 nm (red) in HepG2 cell free culture (AID 720684)
In short: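 Plate contents were MEM with 10% FBS plus test compound or DMSO, no cells. Fluorescence was recorded with 540 nm excitation and 590 nm emission.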

[16] = qHTS assay to test for compound auto fluorescence at 460 nm (blue) in HepG2 cell free culture (AID 720685)
In short: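 Compound (23 nL) or DMSO pinned into cell-free MEM with 10% FBS; blue fluorescence read at 405/460 nm excitation/emission, expressed as auto-fluorescence equivalency to triamterene.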

[17] = qHTS assay to test for compound auto fluorescence at 535 nm (green) in HepG2 cell free culture (AID 720686)
[18] = qHTS assay to test for compound auto fluorescence at 460 nm (blue) in HepG2 cells (AID 720687)
In short: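 Blue-channel autofluorescence (Ex/Em 405/460 nm, triamterene-equivalent) was measured after 1 hr compound exposure at 37 C, 5% CO2. Cells were HepG2, plated overnight at 37 C in MEM plus 10% FBS.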

[19] = target: Glucocorticoid receptor (Homo sapiens) (UniProt P04150); assay: qHTS assay to identify small molecule agonists of the glucocorticoid receptor (GR) signaling pathway (AID 720691; active means well fitted activation curve with a large enough effect in the signal ratio in the repeat runs, not every such curve was filed as active; the % refers to the signal ratio; further: potency means the concentration at half of the fitted maximal effect); conditions: GR-bla HeLa, beta-lactamase reporter ratio, 18 h; activation: at 62.4 µM (top of the series)
Sequence of Glucocorticoid receptor (Homo sapiens) (P04150 whole entry, looked up): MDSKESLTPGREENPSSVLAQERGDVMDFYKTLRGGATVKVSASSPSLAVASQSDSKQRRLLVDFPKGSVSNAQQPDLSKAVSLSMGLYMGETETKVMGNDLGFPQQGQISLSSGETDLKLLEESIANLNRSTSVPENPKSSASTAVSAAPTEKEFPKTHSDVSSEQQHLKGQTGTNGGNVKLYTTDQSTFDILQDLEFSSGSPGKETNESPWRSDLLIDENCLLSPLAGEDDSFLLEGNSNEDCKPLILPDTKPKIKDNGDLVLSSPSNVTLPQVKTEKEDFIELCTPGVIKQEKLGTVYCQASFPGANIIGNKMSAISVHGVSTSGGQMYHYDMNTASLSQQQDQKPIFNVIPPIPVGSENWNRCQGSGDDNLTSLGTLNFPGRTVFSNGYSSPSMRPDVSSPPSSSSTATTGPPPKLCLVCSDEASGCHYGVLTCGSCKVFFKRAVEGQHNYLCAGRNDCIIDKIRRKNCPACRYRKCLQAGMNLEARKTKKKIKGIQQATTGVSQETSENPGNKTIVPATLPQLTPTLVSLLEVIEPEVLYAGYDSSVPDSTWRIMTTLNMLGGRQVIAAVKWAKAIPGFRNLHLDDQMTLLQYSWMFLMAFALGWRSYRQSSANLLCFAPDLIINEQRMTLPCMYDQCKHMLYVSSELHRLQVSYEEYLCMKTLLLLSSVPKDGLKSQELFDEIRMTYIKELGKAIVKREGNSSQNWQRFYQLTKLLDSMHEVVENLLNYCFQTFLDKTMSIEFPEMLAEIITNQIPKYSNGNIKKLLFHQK
In short: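 Reporter read-out: fluorescence intensity following 2 h room-temperature LiveBLAzer B/G FRET substrate loading. Prior step: GR-bla HeLa cells held 4 h, then treated 18 h at 37 C.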

[20] = target: Glucocorticoid receptor (Homo sapiens) (UniProt P04150); assay: qHTS assay to identify small molecule antagonists of the glucocorticoid receptor (GR) signaling pathway (AID 720692; active means well fitted inhibition curve with a large enough effect in the signal ratio in the repeat runs, not every such curve was filed as active; the % refers to the signal ratio)
In short: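 Dexamethasone (5 nM final) stimulated a stably integrated GRE-beta-lactamase reporter in HeLa cells during 18 h co-incubation with compounds; signal was quantified as fluorescence intensity of B/G FRET substrate after 2 h.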

Row | Compound | Potency [1] | Potency [2] | Potency [3] | Potency [4] | Potency [5] | Potency [6] | Potency [7] | Potency [8] | Potency [9] | Potency [10] | Potency [11] | Potency [12] | Potency [13] | Potency [14] | Potency [15] | outcome [16] | Potency [17] | outcome [18] | Potency [19] | Potency [20]
1 | CCOC(=O)CN[C@@H](C(=O)N1CC[C@H]1C(=O)NCc1ccc(/C(N)=N/O)cc1)C1CCCCC1 | inactive | inactive | inactive | inactive | inactive | inactive | inactive | inactive | inactive | inactive | inactive | inactive | inactive | inactive | inactive | inactive | inactive | inactive | inactive | inactive
2 | Cn1nnnc1SCC1=C(C(=O)O)N2C(=O)[C@@H](NC(=O)[C@H](O)c3ccccc3)[C@H]2SC1 | inactive | inactive | inactive | inactive | inactive | inactive | inactive | inactive | inactive | inactive | inactive | inactive | inactive | inactive | inactive | inactive | inactive | inactive | inactive | inactive
3 | CN(C)C=Nc1c(I)cc(I)c(CCC(=O)O)c1I | inactive | inactive | inactive | inactive | inactive |  | inactive | inactive | inactive | inactive | inactive | inactive | inactive | inactive | inactive | inactive | inactive | inactive |  | 
4 | Cn1cc(NC(=O)c2cc(NC(=O)c3cc(NC=O)cn3C)cn2C)cc1C(=O)NCCC(=N)N | inactive | inactive | inactive | inactive | inactive |  | inactive | inactive | inactive | inactive | inactive | inactive | inactive | inactive | inactive | inactive | inactive | inactive |  | 
5 | COc1cc2c(cc1OC)CC(=O)N(CCCN(C)C[C@H]1Cc3cc(OC)c(OC)cc31)CC2 | inactive | inactive | inactive | inactive | inactive |  | inactive | inactive | inactive | inactive | inactive | inactive | inactive | inactive | inactive | inactive | inactive | inactive | inactive | 
6 | CC1(O)CCC(C(C)(C)O)CC1 (stereo not given) | inactive | inactive | inactive | inactive | inactive |  | inactive | inactive | inactive | inactive | inactive | inactive | inactive | inactive | inactive | inactive | inactive | inactive | inactive | 
7 | CC(=O)N(CC(C)C(=O)O)c1c(I)cc(I)c(N)c1I (stereo not given) | inactive | inactive | inactive | inactive | inactive |  | inactive | inactive | inactive | inactive | inactive | inactive | inactive | inactive | inactive | inactive | inactive | inactive | inactive | 
8 | CO[C@@H]1[C@@H](O[C@@H]2O[C@H](C)[C@@H](O[C@H]3C[C@@](C)(O)[C@@H](O)[C@H](C)O3)[C@H](N(C)C)[C@H]2O)[C@@H](CC=O)C[C@@H](C)[C@@H](O[C@@H]2CC[C@H](N(C)C)[C@@H](C)O2)/C=C/C=C/C[C@@H](C)OC(=O)C[C@H]1O | inactive | inactive | inactive | inactive | inactive |  | inactive | inactive | inactive | inactive | inactive | inactive | inactive | inactive | inactive | inactive | inactive | inactive | inactive | 
9 | O=C1c2ccccc2C(=O)C1c1ccc(Cl)cc1 | inactive | inactive | inactive | inactive | inactive |  | inactive | inactive | inactive | inactive | inactive | inactive | inactive | inactive | inactive | inactive | inactive | inactive |  | 
10 | CCCC(=O)N1CCCN(c2nc(N)c3cc(OC)c(OC)cc3n2)CC1 | inactive | inactive | inactive | inactive | inactive |  | inactive | inactive | inactive | inactive | inactive | inactive | inactive | inactive | inactive | inactive | inactive | inactive |  | 
11 | c1cnc2cc3c(cc2n1)[C@@H]1CNC[C@H]3C1 | inactive | inactive | inactive | inactive | inactive |  | inactive | inactive | inactive | inactive | inactive | inactive | inactive | inactive | inactive | inactive | inactive | inactive |  | 
12 | C=C1CC2C3CCC4=CC(=O)C=C[C@]4(C)[C@@]3(F)[C@@H](O)C[C@]2(C)[C@@]1(O)C(=O)COC(C)=O (stereo not given in full) | inactive | inactive | inactive | inactive | inactive |  | inactive | inactive | inactive | inactive | inactive | inactive | inactive | inactive | inactive | inactive | inactive | inactive | 15.1 nM (active) | 
